High-throughput results as filed in PubChem BioAssay.
In the library only some 6.6% were active in any assay of this set; here they are far more common.
Anthrax LF inh2: inhibitors of Bacillus anthracis lethal factor protease; P15917; actives 0.12% (n = 360,000); AID 588501; multiplex microsphere protease cleavage assay, LF; inhibition, % at 10 µM; also: plate controls were buffer without enzyme for full effect and enzyme alone for no effect
BoNT F protease: inhibitors of Botulinum neurotoxin F light chain protease; Multiplex microsphere protease cleavage assay, flow cytometry; inhibition, % at 10 µM; actives 0.22% (n = 360,000); AID 588497; in the data active = inhibition above about 35%, passing the limit was not always enough; inconclusive = no clear call, values can overlap the other calls; also: plate controls were buffer without enzyme for full effect and enzyme alone for no effect
Mtb FBA inh: inhibitors of M. tuberculosis fructose-bisphosphate aldolase; P9WQA3; purified M. tuberculosis FBA, fluorescence read-out; inhibition, % at 1 µM; actives 2.3% (n = 360,000); in the data active = inhibition above about 27%;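 also: 0% = vehicle and 100% = reference inhibitor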
Target sequence (P9WQA3 whole entry, looked up): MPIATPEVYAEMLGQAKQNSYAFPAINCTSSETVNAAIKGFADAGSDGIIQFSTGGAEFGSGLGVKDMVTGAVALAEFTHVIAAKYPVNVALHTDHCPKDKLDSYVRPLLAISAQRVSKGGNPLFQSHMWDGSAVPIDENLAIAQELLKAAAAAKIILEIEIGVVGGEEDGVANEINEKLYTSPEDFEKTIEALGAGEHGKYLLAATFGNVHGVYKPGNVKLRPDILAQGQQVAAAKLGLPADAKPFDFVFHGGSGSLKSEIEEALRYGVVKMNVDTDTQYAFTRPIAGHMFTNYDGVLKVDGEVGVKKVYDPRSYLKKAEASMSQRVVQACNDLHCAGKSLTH
BoNT A protease: inhibitors of Botulinum neurotoxin A light chain protease; AID 588499; inhibition, % at 10 µM; actives 0.17% (n = 360,000); multiplex microsphere protease substrate cleavage, flow cytometry; also: plate controls were buffer without enzyme for full effect and enzyme alone for no effect
GDH-TPI counter: counter-screen for M. tuberculosis FBA inhibitors: GDH-TPI coupled enzymes; GDH-TPI coupled enzyme counterscreen, NADH absorbance; inhibition, % at 4.8 µM; actives 1.2% (n = 360,000); in the data active = inhibition above about 30%;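 also: 0% = DMSO wells and 100% = wells lacking the enzyme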
Bead autofluor: compound fluorescence in toxin protease inhibitor counterscreen. compound autofluorescence counterscreen, microsphere flow cytometry; stronger effect = higher value. actives 3.1% (n = 360,000). fluorescence intensity (no concentration beside the values); in the data active = fluorescence intensity above about 16000; inconclusive = no clear call, values can overlap the other calls
The depositor's hits bear a star; ? = inconclusive; nt = no result shown; + = active, no number. Rule as the data show it, unless noted: active = inhibition above about 30%; inconclusive = no clear call, values can overlap the other calls; inactive = below that.

SMILES	Anthrax LF inh2	BoNT F protease	Mtb FBA inh	BoNT A protease	GDH-TPI counter	Bead autofluor
COc1cc(/C=C2\SC(=S)N(CC(=O)Nc3ccccn3)C2=O)cc(OC)c1OC	23.9	18.9	2.8	38.6*	12.8	2410
Clc1ccc2nc(-c3ccccc3)cn2c1	2.4	0.4	4.8	1.1	5.2	2974
Cn1c(=O)n(C)c2cc(/C=C3/NC(=O)N(Cc4ccccc4)C3=O)ccc21	-6.6	0.3	0.3	0.8	13.4	20142*
O=C(CSc1nc2ccc([N+](=O)[O-])cc2s1)c1ccc2ccccc2c1	2.7	3.9	-2.0	-2.3	3.0	4188
COCCCn1c(C(C)C)nc2oc3cc(OC)ccc3c(=O)c2c1=O	0.0	1.1	-2.3	-0.7	-11.4	20914*
CCOC(=O)c1c(Nc2ccccc2)sc(/C=C2\C=Nc3ccccc32)c1O	-3.1	11.4	-4.6	8.1	-1.9	17134*
CCc1ccc(CCC(=O)Nc2nc(CC(C)=O)ns2)o1	-2.5	0.9	-0.4	1.2	7.8	16142*
CC1CC(=O)N(CC(=O)NC2CCCCC2)c2ccccc2S1 (stereo unspecified)	-0.1	-2.6	-0.4	0.0	-13.8	5057
O=C(Nc1cc(S(=O)(=O)N2CCOCC2)ccc1N1CCCC1)c1ccc2c(c1)S(=O)(=O)c1ccccc1C2=O	-0.2	-4.4	2.0	-0.1	-1.9	4490
O=C1CC(C(=O)Nc2nccs2)C(c2ccccc2)O1 (stereo unspecified)	1.2	2.5	-1.9	2.7	9.7	15647
COC(=O)c1nn(-c2ccccc2)c(=O)cc1Sc1ccc(Cl)cc1	-5.0	-5.1	-1.4	0.2	1.9	4483
COc1ccc(CNC(=O)O[C@H]2C[C@@H]3C(=O)N(c4ccccc4)C(=O)[C@@H]3[C@@H]3CN(S(=O)(=O)c4ccc(C)cc4)C[C@]23O)cc1OC	-6.9	-6.4	-0.4	-0.5	-4.7	4374
Nc1nn(-c2ccccc2)nc1C(=O)OCc1ccccc1	-0.7	-8.4	177.3*	1.1	6.0	5245
O=C(Nc1ccc(C2=CN(Cc3ccccc3)CCC2=O)cc1)OCc1ccccc1	0.8	-0.4	1.4	-0.4	0.0	3848
CN(C)CCNc1oc(/C=C/c2ccccc2)nc1C#N	0.8	-3.9	135.3*	0.5	10.3	2552
Cc1ccc(Cn2c(=N)c(C(=O)NCC3CCCO3)cc3c(=O)n4ccccc4nc32)cc1 (stereo unspecified)	1.8	2.9	162.1*	1.0	4.2	4040
COCCOC(=O)c1c(C)oc2ccc(OCc3ccccc3)cc12	-1.9	-6.2	-1.7	0.0	6.2	1911
COc1cc(CN2CCC(C(=O)NC3CCCC3)CC2)cc(Br)c1O	-2.6	-4.7	0.9	-1.1	8.3	23761*
Cc1ccc(CN2C(=O)C(C)Sc3ccc(C#N)cc32)cc1 (stereo unspecified)	-6.9	-11.0	-3.4	-0.3	7.1	3999
CSCCC1NC2(C(=O)Nc3c(C)cc(Cl)cc32)[C@@H]2C(=O)N(C3CCCC3)C(=O)[C@H]12 (stereo partly specified)	-6.0	-4.6	-0.3	?	-1.2	23955*
Nc1ncnc2c1nc(Br)n2[C@@H]1O[C@@H]2COP(=O)(O)O[C@H]2[C@H]1O	-4.8	1.4	-1.3	-0.2	2.6	4314
O=C(Cn1cnc2c(nnn2Cc2ccc(F)cc2)c1=O)NC1CCCC1	0.5	4.5	0.2	2.6	0.0	22114*
C=C(C)CC(c1ccccc1)N(C(C)=O)c1ccco1 (stereo unspecified)	-0.2	-4.5	3.2	-1.0	8.9	2079
CC(Nc1cc(N2CCN(C(=O)C(C)(C)C)CC2)ccc1[N+](=O)[O-])c1ccccc1 (stereo unspecified)	-11.4	-6.2	-10.0	-2.0	8.9	23558*
CC(=O)c1sc(NC(=O)C2COc3ccccc3O2)nc1C (stereo unspecified)	0.2	-6.1	5.4	0.0	16.6	4608
SMILES	Anthrax LF inh2	BoNT F protease	Mtb FBA inh	BoNT A protease	GDH-TPI counter	Bead autofluor
COc1ccc(/C=C/C(=O)Nc2c(C(=O)O)[nH]c3ccccc23)cc1OC	-4.8	2.8	1.4	-1.0	31.2*	3604
CCCCCC(=O)N1CCCCC1	-9.0	?	-1.6	-2.6	3.9	4064
CCOC(=O)C(=CNc1ccc(Cl)cn1)C(=O)OCC	6.5	0.7	-4.0	0.4	30.2	5193
O=S(=O)(NC1c2cccc3cccc(c23)C1N1CCNCC1)c1ccc(Cl)cc1 (stereo unspecified)	-0.6	-9.8	2.4	-2.8	2.2	4389
CCOC(=O)N1CCN(C(=O)c2ccccc2N(C)S(C)(=O)=O)CC1	-3.8	-3.7	-0.9	-2.2	6.3	16798*
COc1ccc(-n2c(NCCN(C)C)nc3sc4c(c3c2=O)CCCCC4)cc1	0.1	-1.1	1.8	0.0	10.7	22405*
O=C(N/N=C/c1ccccc1Cl)c1cccc(F)c1	-3.0	-4.4	-0.1	-2.6	7.8	16940*
N#Cc1nc(-c2ccc(Cl)cc2)oc1N1CCCCC1	-2.7	-16.9	+	-2.7	23.5	8896
COc1ccc2c(C)cc(SCc3c(C)noc3C)nc2c1	-2.2	2.2	4.3	4.0	9.9	22377*
COc1ccc(OC)c(NC(=O)C2(C)CCN2C(=O)C2(c3ccccc3)CCCC2)c1 (stereo unspecified)	-8.8	1.3	-0.9	0.0	1.3	2744
Cc1cc(N(C)Cc2ccccc2)nc2cc(O)ccc12	-6.0	?	+	-4.8	8.9	4563
CCOC(=O)c1cn(Cc2ccc(C)cc2)c2cc(F)ccc2c1=O	-5.2	-29.3	0.1	-2.3	0.0	3344
Cc1cccc(-c2cc(N3CCCN(C)CC3)n3nccc3n2)c1	-108.9	-140.7	24.6	6.9	1.8	1818
N#Cc1nc(-c2ccc(F)cc2)oc1NCc1cccc2c1OCO2	-3.0	-7.1	12.2	-0.8	4.3	5889
O=C(O)c1cccnc1SCc1cn2cc(Br)ccc2n1	2.2	17.8	4.1	2.2	2.9	4842
CCN1CCc2nc3sc(C(=O)N4CCc5ccccc5C4)c(N)c3cc2C1	-1.7	-27.8	0.6	6.2	5.7	5053
CCS(=O)(=O)Nc1ccc(C2=NN(C(=O)c3ccco3)C(c3cccs3)C2)cc1 (stereo unspecified)	-3.7	11.9	2.2	-0.2	46.4*	5870
Cc1oc2c(cc(NS(=O)(=O)c3ccc4c5c(cccc35)C(=O)N4)c3ccccc32)c1C(=O)OC(C)C	1.3	0.7	-0.4	1.7	10.9	19667*
O=C(COC(=O)c1ccccc1F)NC1CC1	-0.8	-5.4	1.8	-3.1	-3.2	?
O=C(NCCNc1ccc([N+](=O)[O-])cc1)c1ccc(Cl)cc1	-0.1	-15.4	-5.8	-0.6	-10.5	5140
